Holding throughout (experiment): NCI-60 one-dose screen, 48 h (100 = growth as untreated, 0 = no growth, -100 = all killed)
Common to all, as to conditions: 10 µM unless noted

For assay [1], the system named is MDA-MB-231 breast.
The test system of assay [2] is SF-268 CNS.
The test system of assay [3] is SF-295 CNS.
Assay [4] relates to SF-539 CNS.
For assay [5], the system named is UACC-257 melanoma.
For assay [6], the system named is M14 melanoma.
Assay [7] relates to HT29 colon.
Assay [8] concerns SNB-75 CNS.
For assay [9], the system named is SNB-19 CNS.
In assay [10] the test system is U251 CNS.
For assay [11], the system named is PC-3 prostate.
Assay [12] relates to SK-MEL-5 melanoma.
In assay [13] the test system is UACC-62 melanoma.
For assay [14], the system named is SK-MEL-28 melanoma.
Assay [15] concerns SK-MEL-2 melanoma.
For assay [16], the system named is MALME-3M melanoma.
Assay [17] relates to HCT-15 colon.
Assay [18] concerns LOX IMVI melanoma.
Assay [19] deals with RXF 393 renal.

About 83,000 compounds went through this panel and 20% of them were active in at least one assay; those are over-represented in the sample as a whole.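 Treatment: one concentration, 48 hours, 96-well format. Scoring: percent growth, with anything below 10 considered active.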 Unmarked numbers belong to inactive results. Active and inactive are the calls of the source.

Turning to `Cc1cc(C)c(OC(=O)CSc2nc3ccccc3c(=O)n2CCc2ccccc2)cc1C`, the growth in [1] was 80.1%; in [2], 97.1%; in assay [3] it was 87.3%; in assay [4], 97.3%; in assay [5] it was 103%; in assay [6], 102%. In addition, the growth in assay [7] was 99.5%; in assay [8], 88.1%; in assay [9] it was 103%; in assay [10], 74.1%; in assay [11], 66%; in [12], 108%. The growth is 77% in assay [13], 111% in assay [14] and 112% in assay [15].

As to `NC(N)=NN=c1c(=O)c2ccccc2c1=O`, the growth in assay [16] was -96.4% (active); in [1], 90.8%; in assay [2] it was 50.6%; in assay [3], 66%; in [4], 112%; in [5], 106%. Besides, the growth was -90.8% (active) in assay [6]; 43.4% in assay [17]; -49.4% (active) in assay [7]; 72.1% in assay [10]; 78% in assay [11]; 103% in [13]. Also, the growth was -44.9% (active) in assay [18], 80% in [14] and 118% in assay [15].

Regarding `Cc1nn(-c2ccccc2)c(Cl)c1C(CC(=O)c1ccc(Cl)cc1)CC(=O)c1ccc(Cl)cc1`, the growth is 94.7% in [16]; 80.5% in assay [1]; 92.2% in assay [19]; 91.3% in [2]; 92.4% in assay [3]; 100% in assay [5]. Moreover, the growth in [6] was 83.9%; in assay [17], 86.6%; in [7], 77%; in assay [9], 82.4%; in assay [10] it was 82.2%; in assay [11], 73.1%. Further, the growth is 89.7% in assay [12]; 82.4% in [13]; 81.8% in [18]; 112% in [14]; 89.1% in assay [15].

As for `Cc1nn(-c2ccccc2)c2nc(Cl)c(/C=C/C(=O)c3ccccc3)c(-c3ccccc3)c12`, the growth is 101% in assay [16]; 111% in assay [1]; 103% in assay [19]; 106% in assay [2]; 105% in assay [3]; 114% in assay [5]. In addition, the growth in assay [6] is 90.1%; in assay [17], 101%; in assay [7], 103%; in assay [8], 89.4%; in assay [9], 98.9%; in [10], 104%. Besides, the growth is 101% in [11]; 96.3% in assay [12]; 102% in assay [13]; 96.1% in [18]; 109% in [14]; 96.4% in assay [15].

With `Cc1c(C(N)=O)sc2c1c(=O)n(Cc1ccccc1)c1nnc(SCC(=O)Nc3ccc(Cl)cc3)n21`, the growth in assay [16] is 15.8%; in assay [1], -6.85% (active); in assay [19] it was 38%; in assay [2], 60.1%; in [3], 49.4%; in [5] it was 35.3%. Moreover, the growth in assay [6] was 40.5%; in assay [17], 82.5%; in assay [7] it was 37.1%; in [8], -52% (active); in [9] it was 58%; in [10], 20.2%. Further, the growth was 38.1% in [11]; 51.8% in assay [12]; 57.6% in assay [13]; 41.8% in assay [18]; 17.3% in assay [14]; 0.559% (active) in assay [15].

Turning to `Cc1nn(-c2ccc(Cl)cc2)c2nc3c(nc12)c(=O)oc1ccccc13`, the growth in [16] is 108%; in assay [1], 110%; in assay [19], 136%; in [2], 104%; in assay [3], 92.7%; in [5], 104%. The growth in assay [6] is 107%; in [17], 103%; in [7], 99.7%; in assay [8], 92.1%; in assay [9], 100%; in assay [10], 93.9%. Moreover, the growth is 106% in assay [11]; 114% in [12]; 102% in assay [13]; 101% in assay [18]; 110% in assay [14]; 107% in [15].

For `Cc1nn(-c2ccc(Br)cc2)c2nc3c(nc12)C(=O)C(=O)c1ccccc1-3`, the growth in assay [16] was 91.2%; in assay [1] it was 78.7%; in assay [19], 111%; in assay [2] it was 101%; in assay [3] it was 97.5%; in assay [5], 98.6%. For the same compound, the growth is 98.2% in assay [6]; 90.5% in assay [17]; 99.8% in assay [7]; 85.7% in assay [8]; 92.5% in assay [9]; 103% in [10]. Moreover, the growth in assay [11] was 87.7%; in assay [12], 89.6%; in [13], 90.6%; in [18], 88.1%; in assay [14], 96.3%; in assay [15], 102%.

For `COc1cc2c(c(OC)c1OC)-c1ccc(NN(C(=O)c3ccccc3)C(=O)c3ccccc3)c(=O)cc1[C@@H](NC(C)=O)CC2` (tested in a mixture with another compound), the growth is 39.4% in assay [16]; 51.2% in assay [1]; 38.5% in assay [19]; 48.9% in [2]; -30.7% (active) in assay [3]; 15.4% in assay [4]. Moreover, the growth is 58.4% in assay [5]; 4.01% (active) in [6]; 6.31% (active) in [7]; 27.7% in assay [8]; 49.1% in assay [9]; 24.8% in assay [10]. Moreover, the growth in [11] was 40.9%; in assay [12], 20.2%; in [13], 59.6%; in [14], 52.9%; in [15], 10.4%.

For the compound `O=C1Cc2cc(CCn3cncn3)c(Cl)cc2N1`, the growth is 93.8% in assay [16]; 56% in assay [1]; 62% in [19]; 110% in assay [2]; 69.3% in assay [3]; 51.7% in assay [5]. Also, the growth in assay [6] is 24%; in [17], 54.6%; in assay [7], 97.1%; in assay [8] it was 63.6%; in assay [9], 74.4%; in [10], 73.4%. Further, the growth in assay [11] is 86.4%; in [12], 40.1%; in [13] it was 68.2%; in assay [18], 81%; in assay [14] it was 67.2%; in assay [15], 71.3%.

For `Cc1nn(-c2ccccc2)c2ncc3c(c12)C(=O)N(Cc1ccccc1)C3=O`, the growth in assay [16] was 72%; in assay [1] it was 14.3%; in [19], 68%; in assay [2], 81.3%; in assay [3], 1.19% (active); in assay [5], 94.3%. Also, the growth in assay [6] was 68.7%; in assay [17], 86.3%; in [7] it was 53.5%; in assay [8], -27.1% (active); in assay [9], 47.9%; in [10] it was 8.03% (active). Besides, the growth in [11] is 75.2%; in assay [12] it was 99.5%; in [13] it was 75%; in [18], 37.2%; in assay [14], 91.9%; in [15], 113%.

For the compound `CCCCOc1ccc(C(C)(C)c2ccc(OCCCC)cc2)cc1`, the growth is 98.7% in assay [16]; 111% in [1]; 125% in assay [19]; 115% in [2]; 92.1% in assay [4]; 104% in assay [6]. Moreover, the growth in assay [7] was 102%; in [8], 97.6%; in assay [9], 108%; in assay [11], 99.9%; in [12] it was 111%; in [13], 106%. The growth in assay [18] is 101%; in assay [14] it was 107%; in [15], 96.9%.

These data come from PubChem BioAssay (NCI).
